Results on 23 compounds are retold here after PubChem BioAssay (NCATS).

Experiment [1] is described as follows: qHTS assay for small molecule antagonists of peroxisome proliferator-activated receptor delta signaling (AID 588535; active = well fitted inhibition curve with a large enough effect in the signal ratio, with a control signal flat, not every such curve was filed as active; the % refers to the signal ratio;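 as to max response: cells co-treated with a PPAR-delta agonist as stimulator during compound exposure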). The following applies: HEK293T PPARd-UAS-bla, beta-lactamase FRET ratio, 18 h; 460 nm channel. The procedure, abridged:
(§1)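 Inhibition of PPAR-delta response element-driven beta-lactamase expression is measured in HEK293T cells exposed to a compound titration series for 18 hrs at 37 C. Half-maximal inhibition comes from Hill equation fitting.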
For orientation: In qHTS, concentration-response curves come from the screen itself.

Experiment [2] has as its target Peroxisome proliferator-activated receptor delta (Homo sapiens) (UniProt Q03181). Described as above. The following applies: HEK293T PPARd-UAS-bla, beta-lactamase FRET ratio, 18 h; series mostly up to 76.7 µM. The procedure, abridged: as §1
Experiment [3] concerns the target Peroxisome proliferator-activated receptor gamma (Homo sapiens) (UniProt P37231). As to the kind of experiment: qHTS assay for small molecule agonists of peroxisome proliferator-activated receptor gamma signaling (AID 588536; active = well fitted curve in the direction sought with a large enough effect in the signal ratio, with a control signal flat, not every such curve was filed as active; the % refers to the signal ratio;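 also: 0% = DMSO basal wells and 100% = rosiglitazone at 2 µM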). The following applies: HEK293 PPARg-UAS-bla, beta-lactamase ratio, 16 h, percent of rosiglitazone response, DMSO as zero; series mostly up to 76.7 µM. Put shortly:
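Beta-lactamase reporter read-out: CCF4 fluorescence (ex 405, em 460/530 nm) after 2 h at RT. HEK293 GeneBLAzer cells were treated for 16 h at 37 C. Hill fits gave EC50 and efficacy versus 2 uM rosiglitazone (100%) and DMSO (0%).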

The target is the same in experiment [4]. The experiment is described as follows: qHTS assay for small molecule antagonists of peroxisome proliferator-activated receptor gamma signaling (AID 588537; active = well fitted inhibition curve with a large enough effect in the signal ratio, with a control signal flat, not every such curve was filed as active; the % refers to the signal ratio; also: potency is read from the fitted curve at half-maximal effect). As to conditions: HEK293 PPARg-UAS-bla, beta-lactamase ratio, antagonist mode; series mostly up to 76.8 µM. The procedure, abridged: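 Compounds are tested as concentration series for inhibition of rosiglitazone-driven (50 nM) reporter expression in GeneBLAzer PPAR-gamma-UAS-bla HEK293 cells. After 16 h at 37 C, CCF4 substrate is added for 2 h at room temperature and blue/green fluorescence is measured.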

Experiment [5] is described as follows: qHTS assay for small molecule agonists of retinoid X receptor alpha signaling (AID 588544). The following applies: HEK293T RXRa-UAS-bla, beta-lactamase reporter, 18 h; 530 nm emission.
In experiment [6] the target is Retinoic acid receptor RXR-alpha (Homo sapiens) (UniProt P19793). Described as above. As to conditions: HEK293T RXRa-UAS-bla, beta-lactamase reporter, 18 h; series mostly up to 76.7 µM.
Sequence of Retinoic acid receptor RXR-alpha (Homo sapiens) (P19793 whole entry, looked up): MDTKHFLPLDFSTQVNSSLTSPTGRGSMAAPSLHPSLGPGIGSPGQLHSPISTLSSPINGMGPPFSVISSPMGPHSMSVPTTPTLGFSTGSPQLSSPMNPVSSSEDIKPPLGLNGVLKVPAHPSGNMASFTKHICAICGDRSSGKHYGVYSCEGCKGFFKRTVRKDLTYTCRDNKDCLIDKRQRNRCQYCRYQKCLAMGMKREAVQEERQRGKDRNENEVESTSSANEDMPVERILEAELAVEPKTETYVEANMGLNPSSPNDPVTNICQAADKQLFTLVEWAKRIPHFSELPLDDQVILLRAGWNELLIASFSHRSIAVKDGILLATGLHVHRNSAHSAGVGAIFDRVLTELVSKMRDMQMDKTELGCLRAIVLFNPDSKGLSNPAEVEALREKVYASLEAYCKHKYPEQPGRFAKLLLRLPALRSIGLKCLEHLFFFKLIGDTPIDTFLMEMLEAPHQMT
Experiment [7] deals with Thyroid hormone receptor beta (Homo sapiens) (UniProt P10828). As to the kind of experiment: qHTS assay for small molecule agonists of thyroid hormone receptor beta signaling (AID 588545).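 Also: 0% = DMSO only and 100% = 10 nM T3.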 The following applies: TR-UAS-bla GripTite HEK 293, beta-lactamase ratio, agonist mode, 18 h, percent of T3 response, DMSO as zero; series mostly up to 76.7 µM. The procedure, abridged:
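Stimulation of a TR-driven beta-lactamase reporter was quantified in GripTite HEK 293 cells. Compound series ran for 18 hrs; curves were normalized to T3 and DMSO controls and fitted to yield EC50.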

Experiment [8] is described as follows: qHTS assay for small molecule antagonists of retinoid X receptor alpha signaling (AID 588546; active = well fitted inhibition curve with a large enough effect in the signal ratio, with a control signal flat, not every such curve was filed as active; the % refers to the signal ratio;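 also: cells stimulated with 9-cis-retinoic acid as agonist; % is scaled to controls: 0 for no effect and ±100 for the full control effect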). As to conditions: HEK293T RXRa-UAS-bla, beta-lactamase ratio, antagonist mode; measured here: W530 green channel, cytotoxicity proxy. Put shortly: (§2)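 Beta-lactamase reporter inhibition, read as CCF4 fluorescence ratio (ex 405, em 460/530 nm) after 2 h at RT. HEK293T UAS-bla cells, 2500/well, were stimulated with 9-cis-RA at 500 or 100 nM final alongside test compound for 18 h at 37 C.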

Experiment [9] has as its target Retinoic acid receptor RXR-alpha (Homo sapiens) (UniProt P19793). The description is as above. The following applies: HEK293T RXRa-UAS-bla, beta-lactamase ratio, antagonist mode. The procedure, abridged: as §2
Experiment [10] addresses Vitamin D3 receptor (Homo sapiens) (UniProt P11473). As to the kind of experiment: qHTS assay for small molecule antagonists of vitamin D receptor signaling (AID 588541).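 Also: receptor activated by calcitriol during compound treatment; % is scaled to controls: 0 for no effect and ±100 for the full control effect.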 The following applies: HEK293T VDR-UAS-bla, beta-lactamase ratio, antagonist mode; series mostly up to 76.7 µM. Put shortly:
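VDR-UAS-bla HEK293T cells (2000/well, 2% charcoal-stripped FBS) were treated with titrated compounds plus 1-alpha,25-dihydroxyvitamin D3 (50 nM or 3 nM final) for 16 h at 37 C. CCF4 beta-lactamase fluorescence was read; Hill fits gave IC50.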

Several values for one entry are separate records, joined by “and”; a condition that tells them apart may be missing. Identical values can stand only once. Results filed as inconclusive are left out. Activity calls are given as the source filed them. Unless noted, calls follow the shape of the full dose curve.

Sequence of Peroxisome proliferator-activated receptor delta (Homo sapiens) (Q03181 whole entry, looked up): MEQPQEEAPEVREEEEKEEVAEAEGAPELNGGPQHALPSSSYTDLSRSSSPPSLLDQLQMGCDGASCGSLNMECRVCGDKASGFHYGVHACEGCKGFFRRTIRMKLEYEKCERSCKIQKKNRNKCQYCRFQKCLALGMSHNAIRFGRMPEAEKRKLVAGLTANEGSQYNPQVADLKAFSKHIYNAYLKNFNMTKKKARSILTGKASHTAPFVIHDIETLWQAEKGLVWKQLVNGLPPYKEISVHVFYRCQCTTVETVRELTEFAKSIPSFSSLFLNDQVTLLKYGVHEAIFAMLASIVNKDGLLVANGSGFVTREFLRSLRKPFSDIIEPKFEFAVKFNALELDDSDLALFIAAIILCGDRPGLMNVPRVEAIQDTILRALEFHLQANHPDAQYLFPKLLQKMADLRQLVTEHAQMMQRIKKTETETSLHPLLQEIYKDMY
Sequence of Thyroid hormone receptor beta (Homo sapiens) (P10828 whole entry, looked up): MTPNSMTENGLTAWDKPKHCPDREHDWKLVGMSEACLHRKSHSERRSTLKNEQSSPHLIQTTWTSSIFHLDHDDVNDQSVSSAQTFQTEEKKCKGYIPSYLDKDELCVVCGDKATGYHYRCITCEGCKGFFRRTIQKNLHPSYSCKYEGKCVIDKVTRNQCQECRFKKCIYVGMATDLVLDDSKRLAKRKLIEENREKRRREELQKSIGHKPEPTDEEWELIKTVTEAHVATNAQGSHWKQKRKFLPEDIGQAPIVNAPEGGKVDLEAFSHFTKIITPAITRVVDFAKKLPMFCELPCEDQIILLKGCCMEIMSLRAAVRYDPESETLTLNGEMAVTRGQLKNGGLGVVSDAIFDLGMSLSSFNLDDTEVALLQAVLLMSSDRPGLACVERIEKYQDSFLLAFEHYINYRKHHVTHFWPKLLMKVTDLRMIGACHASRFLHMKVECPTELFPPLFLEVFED
Sequence of Vitamin D3 receptor (Homo sapiens) (P11473 whole entry, looked up): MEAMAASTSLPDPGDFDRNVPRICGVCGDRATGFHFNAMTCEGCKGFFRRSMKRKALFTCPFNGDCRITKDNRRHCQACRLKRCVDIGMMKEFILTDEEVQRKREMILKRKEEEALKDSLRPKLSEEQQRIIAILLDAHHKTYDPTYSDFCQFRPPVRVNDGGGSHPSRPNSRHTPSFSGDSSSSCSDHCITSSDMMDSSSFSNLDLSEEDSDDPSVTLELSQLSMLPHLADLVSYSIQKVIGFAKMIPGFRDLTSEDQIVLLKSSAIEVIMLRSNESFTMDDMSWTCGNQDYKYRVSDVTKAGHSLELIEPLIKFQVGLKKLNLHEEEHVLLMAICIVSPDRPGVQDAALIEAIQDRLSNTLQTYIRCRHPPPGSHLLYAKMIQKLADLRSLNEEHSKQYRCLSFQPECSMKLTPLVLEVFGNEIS
Sequence of Peroxisome proliferator-activated receptor gamma (Homo sapiens) (P37231 whole entry, looked up): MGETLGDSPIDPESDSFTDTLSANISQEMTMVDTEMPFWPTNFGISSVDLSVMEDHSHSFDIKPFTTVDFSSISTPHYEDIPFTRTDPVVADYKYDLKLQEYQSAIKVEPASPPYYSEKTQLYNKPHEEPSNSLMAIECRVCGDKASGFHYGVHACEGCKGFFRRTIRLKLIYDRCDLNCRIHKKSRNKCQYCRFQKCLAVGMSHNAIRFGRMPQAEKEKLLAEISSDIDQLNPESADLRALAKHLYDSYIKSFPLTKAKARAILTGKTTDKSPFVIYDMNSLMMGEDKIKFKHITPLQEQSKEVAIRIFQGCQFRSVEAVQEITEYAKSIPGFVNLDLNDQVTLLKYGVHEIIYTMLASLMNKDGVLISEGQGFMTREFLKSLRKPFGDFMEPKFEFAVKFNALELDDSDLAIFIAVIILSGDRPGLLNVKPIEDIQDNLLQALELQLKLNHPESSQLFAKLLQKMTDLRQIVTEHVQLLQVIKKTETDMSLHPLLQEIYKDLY

For the compound `O=C(N[C@H](CO)[C@H](O)c1ccc([N+](=O)[O-])cc1)C(Cl)Cl`, the max response was -4.34% and 5.8% in experiment [1]; -13.6% in experiment [5]; -5.3% and -7.21% in experiment [8]; 39.9% (inactive) and -11.1% (inactive) in [9]. In addition, the result in experiment [2], in [3], in experiment [6] and in experiment [7] was inactive. Further, the Potency result in [4] was “inactive”.

For `CC(=O)Oc1ccccc1C(=O)Nc1ncc([N+](=O)[O-])s1`, the max response in experiment [1] was -31.7%. Also, the result in experiment [2] and in experiment [7] was inactive.

Regarding `Cc1ncc([N+](=O)[O-])n1CCO`, the max response in experiment [1] was -0.982%; in experiment [5], 1.6%; in [8], -7.09%; in experiment [9], 26.4% (inactive). In addition, the outcome in experiment [2], in experiment [3], in experiment [6] and in experiment [7] was inactive.

Take `COc1ccc2cc3[n+](cc2c1OC)CCc1cc2c(cc1-3)OCO2`: the outcome in [3], in [10] and in [7] was inactive. The max response is 2.18% in experiment [8] and -28% (inactive) in [9].

In the case of `N[C@@H](Cc1ccc(O)c(O)c1)C(=O)O`, the outcome in experiment [3], in experiment [10], in experiment [6] and in experiment [7] was inactive. In [4], the Potency result was “inactive”. The results for the max response in [5], in experiment [8] and in [9] were -21.2%, -19.3% and 0.985% (inactive), respectively.

Take `CCc1cc(C(N)=S)ccn1`: the max response was -62.7% and 18.6% in experiment [1]; -5.67% in [5]; -0.783% in [8]; 10.8% (inactive) in experiment [9]. For the same compound, the result in experiment [2], in experiment [10], in experiment [6] and in [7] was inactive.

Turning to `CC(=O)[C@H]1CC[C@H]2[C@@H]3CCC4=CC(=O)CC[C@]4(C)[C@H]3CC[C@]12C`, the outcome in experiment [7] was inactive.

For `Cc1ccnc2c1NC(=O)c1cccnc1N2C1CC1`, the max response was 14.9% in [1], 12% in experiment [5], -4.35% in experiment [8] and 11.4% (inactive) in experiment [9]. In addition, the result in experiment [2], in [3], in [10], in experiment [6] and in experiment [7] was inactive.

`CC1=NN(c2ccccc2)C(=O)C1`: the max response in [1] is -24.3%; in experiment [8] it was 3.18%; in [9], 23.1% (inactive). Moreover, the outcome in experiment [2], in experiment [3] and in [7] was inactive.

Regarding `CC(=O)CC(c1ccccc1)c1c(O)c2ccccc2oc1=O` (stereo unspecified), the max response was 2.14% in [5], -2.55% in [8] and 8.9% (inactive) in [9]. In addition, in [6], the call was inactive.

As to `OC(Cn1cncn1)(Cn1cncn1)c1ccc(F)cc1F`, the outcome in experiment [3], in experiment [10], in experiment [6] and in experiment [7] was inactive. In experiment [4], the Potency entry was “inactive”. Further, the max response in [5] was -28.2%; in [8], -2.01%; in experiment [9], 6.23% (inactive).

In the case of `C[C@]12C=CC(=O)C=C1CC[C@@H]1[C@@H]2C(=O)C[C@@]2(C)[C@H]1CC[C@]2(O)C(=O)CO`, the result in [3], in experiment [10], in experiment [6] and in experiment [7] was inactive. Moreover, the max response was 13.7% in experiment [5], 4.53% in experiment [8] and -10.9% (inactive) in experiment [9].

As to `S=P(N1CC1)(N1CC1)N1CC1`, the max response was 6.13% in experiment [1] and -19.8% in [5]. In addition, the result in experiment [2], in experiment [3], in [10], in experiment [6] and in [7] was inactive. In addition, the Potency result in [4] is “inactive”.

As to `NNC(=O)c1ccncc1`, the max response is 0.593% in experiment [1], 1.41% in [5], 1.75% in experiment [8] and 3.12% (inactive) in experiment [9]. Moreover, the result in [2], in experiment [3], in experiment [10], in experiment [6] and in experiment [7] was inactive. Further, the Potency entry in [4] is “inactive”.

Regarding `Cc1nnc(NS(=O)(=O)c2ccc(N)cc2)s1`, the outcome in [3], in experiment [10], in [6] and in experiment [7] was inactive. Also, the max response in experiment [5] was -10.5%; in [8] it was -2.81%; in experiment [9], -2.27% (inactive).

In the case of `N=C(N)c1ccc(OCCCCCOc2ccc(C(=N)N)cc2)cc1`, the results for the max response in experiment [1] and in experiment [5] were -25.7% and 18.8%, respectively. The outcome in [2], in [10], in experiment [6] and in experiment [7] was inactive.

On to `CN(C)c1ccc(C(=C2C=CC(=[N+](C)C)C=C2)c2ccc(N(C)C)cc2)cc1`, for which the Potency in [4] was 44.7 µM (active). Besides, the result in experiment [10] and in [7] was inactive.

With `CC[C@H](C)C(=O)O[C@H]1C[C@@H](C)C=C2C=C[C@H](C)[C@H](CC[C@@H]3C[C@@H](O)CC(=O)O3)[C@H]21`, the outcome in [3] and in [10] was inactive.

As to `Cc1noc(NS(=O)(=O)c2ccc(N)cc2)c1C`, the max response was 23.8% and 11.7% in [1]; 3.43% in experiment [5]; 9.97% and -11.9% in experiment [8]; 10.6% (inactive) and -8.28% (inactive) in experiment [9]. Moreover, the outcome in experiment [2], in experiment [3], in experiment [6] and in experiment [7] was inactive. Besides, the Potency entry in experiment [4] is “inactive”.

As to `O=C(O)c1cc(=O)[nH]c(=O)[nH]1`, the outcome in [3], in experiment [6] and in experiment [7] was inactive. The max response in experiment [5] was 0.884%; in experiment [8], 2.15%; in experiment [9] it was 5.81% (inactive).

Consider `Cc1cc(NS(=O)(=O)c2ccc(N)cc2)no1`, for which the outcome in [3], in [10], in experiment [6] and in [7] was inactive. Further, the results for the max response in [5], in [8] and in [9] were 12.4%, -9.35% and 6.61% (inactive), respectively.

As for `NC(N)=NC(N)=NCCc1ccccc1`, the max response was -11.9% and 9.95% in [1]; 8.58% and 2.73% in experiment [5]; 0.584% and 0.821% in experiment [8]; 19.7% (inactive) and -15.5% (inactive) in [9]. Also, the result in experiment [2], in experiment [3], in [6] and in experiment [7] was inactive. Further, the Potency result in experiment [4] was “inactive”.

For `Nc1nc(N)c2nc(CNc3ccc(C(=O)NC(CCC(=O)O)C(=O)O)cc3)cnc2n1` (stereo unspecified), the max response in experiment [1] worked out at 44.5%. Further, the result in [2] and in experiment [10] was inactive.
